Measurements: PubChem BioAssay (NCI)
This is part of a sample that, as a whole, favours compounds with a hit. Of some 79,000 tested, about 15% had one in any assay. The source made the active and inactive calls. Rule as the data show it: active = growth inhibition above about 70%; inactive = the rest.

Tests used:
[1] = NCI Yeast Anticancer Drug Screen. Data for the wt1 strain (AID 149);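 also: 0% = growth of vehicle-treated wt1 cultures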; details: S. cerevisiae wt1 strain (SPY 50644) growth inhibition, hits give high values
How it was run: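 Measured: growth of wt1 yeast under compound versus vehicle treatment, reported as inhibition.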

[2] = NCI Yeast Anticancer Drug Screen. Data for the rad50EPP+ strain (AID 151);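 also: 0% = growth of vehicle-treated control cultures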; details: S. cerevisiae rad50 mutant strain, hits give high values
How it was run: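 Measured: growth inhibition of rad50EPP+ yeast. Reference: vehicle-treated controls. Screen uses strains with defined genetic alterations in DNA damage repair or cell cycle control.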

[3] = NCI Yeast Anticancer Drug Screen. Data for the mgt1 strain (AID 153); details: S. cerevisiae mgt1 mutant growth inhibition, hits give high values
How it was run: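 Compounds were applied to mgt1 mutant yeast, and growth was then compared against vehicle-treated control cultures to give percent inhibition.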

[4] = NCI Yeast Anticancer Drug Screen. Data for the rad50 strain (AID 155);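 also: 0% = growth of vehicle-only cultures of the same strain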; details: S. cerevisiae rad50 strain growth inhibition, hits give high values
How it was run: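 Growth of the mutant yeast was measured after compound exposure and referenced to vehicle-treated cultures.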

[5] = NCI Yeast Anticancer Drug Screen. Data for the mec2-1 strain (AID 157); details: S. cerevisiae mec2-1 strain, hits give high values
How it was run: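 Compounds were applied to mec2-1 yeast cells. Their growth was then compared with that of vehicle-treated cultures to give growth inhibition.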

[6] = NCI Yeast Anticancer Drug Screen. Data for the sgs1 mgt1 strain (AID 161);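 also: 0% = growth of cultures given vehicle only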; details: S. cerevisiae sgs1 mgt1 strain, hits give high values
How it was run: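 Compounds are added to genetically altered yeast, and growth is compared with cultures given vehicle alone to give percent inhibition.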

[7] = NCI Yeast Anticancer Drug Screen. Data for the CLN2oe strain (AID 163);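 also: 0% = growth of vehicle-only control cultures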; details: S. cerevisiae CLN2oe strain, hits give high values
How it was run: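 Cells of an engineered yeast line with disturbed cell-cycle regulation are treated with compound. Inhibition of growth is then calculated relative to the vehicle-treated reference.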

[8] = NCI Yeast Anticancer Drug Screen. Data for the cln2 rad14 strain (AID 165);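 also: 0% = growth equal to vehicle treated cultures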; details: S. cerevisiae cln2 rad14 strain, hits give high values
How it was run: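 Strain: cln2 rad14 yeast, altered in cell cycle control and DNA damage repair. Read-out: growth inhibition vs vehicle.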

[9] = NCI Yeast Anticancer Drug Screen. Data for the bub3 strain (AID 167); details: S. cerevisiae bub3 mutant strain, hits give high values
How it was run: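 Whole-cell yeast assay. The mutant strain was incubated with compounds, and growth inhibition was determined by comparison with vehicle-treated cells.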

[10] = NCI Yeast Anticancer Drug Screen. Data for the wt2 strain (AID 169);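 also: 0% = growth of vehicle-treated yeast cultures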; details: S. cerevisiae wt2 strain growth inhibition, hits give high values
How it was run: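 Growth of compound-treated yeast is measured and expressed as inhibition relative to vehicle-only controls.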

[11] = NCI Yeast Anticancer Drug Screen. Data for the mlh1 strain (AID 171);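 also: 0% = growth of vehicle-treated control cultures of the same strain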; details: S. cerevisiae mlh1 strain growth inhibition, hits give high values
How it was run: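 Test agents were incubated with yeast bearing a defined DNA damage repair or cell cycle control alteration; values are growth inhibition normalised to vehicle-treated cultures.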

[12] = NCI Yeast Anticancer Drug Screen. Data for the sgs1 strain (AID 173);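 also: 0% = growth of vehicle-only control cultures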; details: S. cerevisiae sgs1 mutant, hits give high values
How it was run: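 Strain with an altered DNA repair or cell cycle pathway exposed to compound. Growth then measured. Value = inhibition versus vehicle control.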

[13] = NCI Yeast Anticancer Drug Screen. Data for the mlh1 rad18 strain (AID 175); details: S. cerevisiae mlh1 rad18 strain growth inhibition, hits give high values
How it was run: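 A repair-deficient yeast strain is exposed to test compound, and growth is scored relative to vehicle-treated controls.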

[14] = NCI Yeast Anticancer Drug Screen. Data for the rad18 strain (AID 177); details: S. cerevisiae rad18 mutant growth inhibition, hits give high values
How it was run: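 DNA-repair-defective yeast; compound treatment; growth inhibition scored against vehicle.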

[15] = NCI Yeast Anticancer Drug Screen. Data for the rad14 strain (AID 159);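 also: 0% = growth of vehicle-treated control cultures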; details: S. cerevisiae rad14 strain growth inhibition, hits give high values
How it was run: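 Here, inhibition of yeast growth was measured after compound exposure, using a strain with a genetic defect in DNA damage repair and vehicle-treated cultures as the reference.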

[16] = at 5.0 µM (retest, dose inferred, filed as 0.5)
[17] = at 50.0 µM (retest, dose inferred, filed as 5.0)

Measured: growth inhibition

CCCCOc1ccc(Nc2c3ccccc3nc3ccccc23)cc1
active: [1]; at 33.0 µM 98% | [1]; at 100.0 µM 83% | [2]; at 3.7 µM 71% | [2]; at 11.0 µM 91% | [2]; at 33.0 µM 94% | [2]; at 100.0 µM 78% | [3]; at 11.0 µM 86% | [3]; at 33.0 µM 99% | [3]; at 100.0 µM 78% | [4]; at 3.7 µM 79% | [4]; at 11.0 µM 93% | [4]; at 33.0 µM 98% | [4]; [17] 96% | [4]; at 50.0 µM 90.7% | [4]; at 100.0 µM 85% | [5]; at 33.0 µM 97% | [5]; [17] 89% | [5]; at 50.0 µM 88% | [5]; at 100.0 µM 73% | [6]; [17] 94% | [6]; at 50.0 µM 91.3% | [7]; at 11.0 µM 72% | [7]; at 33.0 µM 98% | [7]; at 100.0 µM 76% | [8]; at 50.0 µM 88.8% | [9]; at 33.0 µM 99% | [9]; [17] 98% | [9]; at 50.0 µM 86.8% | [10]; at 11.0 µM 75% | [10]; at 33.0 µM 98% | [10]; at 100.0 µM 78% | [11]; at 33.0 µM 98% | [11]; at 100.0 µM 74% | [12]; at 11.0 µM 87% | [12]; at 33.0 µM 98% | [12]; at 100.0 µM 82% | [13]; [17] 92% | [13]; at 50.0 µM 87% | [14]; at 11.0 µM 89% | [14]; at 33.0 µM 99% | [14]; at 100.0 µM 75%
inactive: [1]; at 1.2 µM -12% | [1]; at 3.7 µM -24% | [1]; at 11.0 µM 69% | [2]; at 1.2 µM 13% | [3]; at 1.2 µM -27% | [3]; at 3.7 µM -13% | [4]; at 1.2 µM 41% | [4]; [16] 50% | [5]; at 1.2 µM -24% | [5]; at 3.7 µM -37% | [5]; [16] 12% | [5]; at 11.0 µM 68% | [6]; [16] 10% | [7]; at 1.2 µM -26% | [7]; at 3.7 µM 0% | [8]; [16] 10% | [8]; [17] -7% | [9]; at 1.2 µM -56% | [9]; at 3.7 µM -55% | [9]; [16] 15% | [9]; at 11.0 µM 66% | [9]; at 100.0 µM 69% | [10]; at 1.2 µM 7% | [10]; at 3.7 µM -10% | [11]; at 1.2 µM -39% | [11]; at 3.7 µM -34% | [11]; at 11.0 µM 34% | [12]; at 1.2 µM -3% | [12]; at 3.7 µM -11% | [13]; [16] 26% | [14]; at 1.2 µM -9% | [14]; at 3.7 µM -9%

O=C1C=CC(=Nc2ccc3c(c2)Cc2cc(Cl)ccc2-3)O1
active: [1]; at 33.0 µM 99% | [1]; at 100.0 µM 98% | [2]; at 1.2 µM 78% | [2]; at 3.7 µM 90% | [2]; at 11.0 µM 98% | [2]; at 33.0 µM 99% | [2]; at 100.0 µM 96% | [3]; at 33.0 µM 99% | [3]; at 100.0 µM 99% | [4]; at 11.0 µM 78% | [4]; at 33.0 µM 99% | [4]; [17] 99% | [4]; at 50.0 µM 99.5% | [4]; at 100.0 µM 96% | [5]; at 33.0 µM 99% | [5]; [17] 100% | [5]; at 50.0 µM 99% | [5]; at 100.0 µM 98% | [15]; at 11.0 µM 91% | [15]; at 33.0 µM 99% | [15]; at 100.0 µM 97% | [7]; at 33.0 µM 98% | [7]; at 100.0 µM 97% | [8]; [17] 99% | [8]; at 50.0 µM 98.2% | [9]; at 11.0 µM 96% | [9]; at 33.0 µM 99% | [9]; [17] 99% | [9]; at 50.0 µM 99.7% | [9]; at 100.0 µM 97% | [10]; at 11.0 µM 100% | [10]; at 33.0 µM 99% | [10]; at 100.0 µM 98% | [11]; at 11.0 µM 74% | [11]; at 33.0 µM 99% | [11]; at 100.0 µM 98% | [12]; at 11.0 µM 88% | [12]; at 33.0 µM 99% | [12]; at 100.0 µM 98% | [13]; [17] 99% | [13]; at 50.0 µM 84.2% | [14]; at 11.0 µM 95% | [14]; at 33.0 µM 99% | [14]; at 100.0 µM 97%
inactive: [1]; at 1.2 µM -3% | [1]; at 3.7 µM 10% | [1]; at 11.0 µM 56% | [3]; at 1.2 µM 2% | [3]; at 3.7 µM 20% | [3]; at 11.0 µM 68% | [4]; at 1.2 µM -1% | [4]; at 3.7 µM 24% | [4]; [16] 25% | [5]; at 1.2 µM 6% | [5]; at 3.7 µM 19% | [5]; [16] 34% | [5]; at 11.0 µM 68% | [15]; at 1.2 µM 10% | [15]; at 3.7 µM 32% | [7]; at 1.2 µM -1% | [7]; at 3.7 µM 3% | [7]; at 11.0 µM 23% | [8]; [16] 7% | [9]; at 1.2 µM 4% | [9]; at 3.7 µM 12% | [9]; [16] 7% | [10]; at 1.2 µM 5% | [10]; at 3.7 µM 28% | [11]; at 1.2 µM 9% | [11]; at 3.7 µM 21% | [12]; at 1.2 µM 11% | [12]; at 3.7 µM 48% | [13]; [16] 32% | [14]; at 1.2 µM 10% | [14]; at 3.7 µM 36%

[Cl][Pt+2][Cl].[NH-]CC1(C[NH-])CCCCC1
inactive: [1]; at 1.2 µM -67% | [1]; at 3.7 µM -17% | [2]; at 1.2 µM -41% | [2]; at 3.7 µM -6% | [3]; at 1.2 µM -44% | [3]; at 3.7 µM 12% | [4]; at 1.2 µM -63% | [4]; at 3.7 µM -37% | [4]; [16] 26% | [5]; at 1.2 µM -67% | [5]; at 3.7 µM -19% | [5]; [16] 21% | [15]; at 1.2 µM -29% | [15]; at 3.7 µM 6% | [6]; [16] 53% | [8]; [16] 43% | [8]; at 50.0 µM 69.5% | [9]; at 1.2 µM -42% | [9]; at 3.7 µM 23% | [9]; [16] 45% | [10]; at 1.2 µM -23% | [10]; at 3.7 µM 28% | [11]; at 1.2 µM -68% | [11]; at 3.7 µM -2%
active: [1]; at 11.0 µM 99% | [1]; at 33.0 µM 99% | [1]; at 100.0 µM 98% | [2]; at 11.0 µM 96% | [2]; at 33.0 µM 98% | [2]; at 100.0 µM 98% | [3]; at 11.0 µM 98% | [3]; at 33.0 µM 99% | [3]; at 100.0 µM 98% | [4]; at 11.0 µM 86% | [4]; at 33.0 µM 98% | [4]; [17] 100% | [4]; at 50.0 µM 91.1% | [4]; at 100.0 µM 98% | [5]; at 11.0 µM 98% | [5]; at 33.0 µM 99% | [5]; [17] 100% | [5]; at 50.0 µM 91.9% | [5]; at 100.0 µM 98% | [15]; at 11.0 µM 96% | [15]; at 33.0 µM 98% | [15]; at 100.0 µM 98% | [6]; [17] 100% | [6]; at 50.0 µM 92.7% | [8]; [17] 100% | [9]; at 11.0 µM 97% | [9]; at 33.0 µM 99% | [9]; [17] 100% | [9]; at 50.0 µM 91.7% | [9]; at 100.0 µM 98% | [10]; at 11.0 µM 90% | [10]; at 33.0 µM 99% | [10]; at 100.0 µM 99% | [11]; at 11.0 µM 97% | [11]; at 33.0 µM 98% | [11]; at 100.0 µM 97%
